Several values for one entry are separate records, joined by “and”; a condition that tells them apart may be missing. Equal values may be shown once. The campaign covered roughly 350,000 compounds. About 31,000 (8.9%) were called active. Entries that show only a call come without a potency. About 15% were inconclusive and are not listed. The call rests on the fitted dose curve; in most records, active means well fitted inhibition curve with a large enough effect; inconclusive means small, poorly fitted or top-dose-only effect; inactive means no such curve, though single readings can be large or run the other way. The full list was thinned out, with actives kept by preference. The source holds several records for some structures; these can differ, active in one and inactive in another.
molecular target: Histone-lysine N-methyltransferase EHMT2 (Homo sapiens) (UniProt Q96KQ7); assay: qHTS Assay for Inhibitors of Histone Lysine Methyltransferase G9a; details: G9a H3K9 monomethylation, AlphaScreen, 2 h; series mostly up to 102 µM; further: nearly all actives have a fitted effect of over 75% in size
Sequence (Q96KQ7 913-1193 limits assumed): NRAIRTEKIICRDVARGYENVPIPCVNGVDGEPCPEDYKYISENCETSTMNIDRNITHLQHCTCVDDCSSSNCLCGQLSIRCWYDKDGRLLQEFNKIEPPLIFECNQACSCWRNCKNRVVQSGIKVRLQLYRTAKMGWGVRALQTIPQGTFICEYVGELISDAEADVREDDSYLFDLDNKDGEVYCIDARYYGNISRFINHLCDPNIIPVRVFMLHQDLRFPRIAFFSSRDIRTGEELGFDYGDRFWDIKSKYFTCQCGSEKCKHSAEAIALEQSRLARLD
Outline: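 Compounds were preincubated with 20 nM G9a for 15 min, after which biotinylated H3K9 peptide (500 nM) and SAM (20 uM) started a 2 h room-temperature reaction. Monomethylated product was quantified by antibody-based AlphaScreen chemiluminescence.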
Potency means the concentration at half of the fitted maximal effect.

Row | Structure (SMILES) | activity, negative = inhibition | Potency
1 | O=C(Nc1cccc2ccccc12)N1CCC2(CC1)OCCO2 | – | 50.1 µM (active)
2 | O=C(CCCn1c(=O)[nH]c2cc(Cl)ccc2c1=O)N1CCC2(CC1)OCCO2 | inactive | –
3 | O=C(CSC1c2ccccc2-c2ccccc21)N/N=C/c1ccccc1 | inactive | –
4 | CCCOC(=O)C1C2c3ccccc3C(c3ccccc32)C1C(=O)O (stereo not drawn) | inactive | –
5 | Cc1ccsc1C(=O)C1CCCN(Cc2ccc(O)cc2)C1 (stereo not drawn) | inactive | –
6 | CCCCCn1c(=O)c(C(=O)NCc2ccccn2)c(O)c2ccccc21 | inactive | –
7 | COC(=O)C1=C(c2ccc(F)cc2F)C[C@@H]2CC[C@H]1N2C(=O)NC1CC1 | 2.71% [at 0.501 µM] (inactive) | –
8 | CCN(CC)C(=O)c1ccc(NC(=O)c2sccc2-c2ccccc2)cc1 | inactive | –
9 | CN(C)C(=O)NC(O)C(Cl)(Cl)Cl (stereo not drawn) | inactive | –
10 | Cc1ccc(-c2nn(CCC#N)cc2C(=O)O)cc1C | inactive | –
11 | Cc1nn(-c2ccccc2)c(C)c1NC(=O)COC(=O)Cc1ccccc1 | inactive | –
12 | Cn1c(O)c(C=Nc2ccc3c(c2)CCC3)c(=O)n(C)c1=O | inactive | –
13 | Cc1ccc2c(c1)C1CN(C)CCC1N2C(=O)Cn1nnc(-c2ccccc2F)n1 (stereo not drawn) | inactive | –
14 | COc1ccc(C(=O)CC2C(=O)N(C)C(=O)N(C)C2=O)cc1 | – | 2.24 µM (active)
15 | O=C(N/N=C/c1c(O)n(C2CC2)c(=S)[nH]c1=O)c1ccccc1Cl | inactive | –
16 | CCOc1cc(N2CCOCC2)c(OCC)cc1NC(=O)C1=NN(c2cccc(C)c2)C(=O)CC1 | – | 11.2 µM (active)
17 | Cc1c(C(=O)O)cccc1-n1c(C)cc(/C=C2\C(=O)NC(=O)N(c3ccc4c(c3)OCO4)C2=O)c1C | – | 28.2 µM (active)
18 | CC(Cc1ccccc1)NCCC(c1ccccc1)c1ccccc1 (stereo not drawn) | inactive | –
19 | c1ccc2sc(N3CCNCC3)nc2c1 | inactive | –
20 | CC(=O)Cc1ccc(OC(C)C)cc1 | inactive | –
21 | c1cncc(CNCCc2c[nH]c3ccccc23)c1 | inactive | –
22 | COc1cccc(C(=O)N2C[C@H]3C[C@@H](C2)c2cccc(=O)n2C3)c1 | 1.87% [at 12.7 µM] (inactive) | –
23 | CC(Cc1ccccc1)NC=O (stereo not drawn) | 2.33% [at 12.7 µM] (inactive) | –
24 | CN(C)c1ccc(/C=C2\CC3C4CC=C5CC(O)CCC5(C)C4CCC3(C)C2=O)cc1 (stereo not drawn) | 18.3% [at 59 µM] (inactive) | –

Row | Structure (SMILES) | activity, negative = inhibition | Potency
25 | O=S(=O)(Nc1ccc2[nH]ncc2c1)c1ccccc1Cl | – | 22.4 µM (active)
26 | CCOP(=S)(OCC)C(O)CCCCCn1c(=O)c(F)cn(C2CCCO2)c1=O (stereo not drawn) | 6.51% [at 0.501 µM] (inactive) | –
27 | COc1ccccc1N1CCN(C(CNC(=O)Oc2ccccc2)c2cccnc2)CC1 (stereo not drawn) | inactive | –
28 | N=c1ccccn1Cc1ccccc1 | inactive | –
29 | CC1=C2C(=O)C3C(CC=C4CC(OC5OC(O)C(O)C(O)C5CO)CCC43C)C2CCC12OC1CC(C)CNC1C2C (stereo not drawn) | inactive | –
30 | O=C(OCC1O[C@@H](OC(=O)c2cc(O)c(O)c(O)c2)[C@@H](OC(=O)c2cc(O)c(O)c(O)c2)[C@@H](OC(=O)c2cc(O)c(O)c(O)c2)[C@@H]1OC(=O)c1cc(O)c(O)c(O)c1)c1cc(O)c(O)c(O)c1 (stereo partly drawn) | – | 50.1 µM (active)
31 | Cc1ccc(Cn2nnnc2CN2CCC(n3nnc4ccccc43)CC2)cc1 | – | 50.1 µM (active)
32 | CN1CCN(C(=O)COc2ccc(C(C)(C)C)cc2Br)CC1 | inactive | –
33 | CCCCCn1c(=O)c(C(=O)Nc2c(C)n(C)n(-c3ccccc3)c2=O)c(O)c2ccccc21 | inactive | –
34 | O=c1c2ccccc2nc(-c2ccccc2)n1-c1ccccn1 | 0.769% [at 0.501 µM] (inactive) | –
35 | COC(=O)C(O)(c1ccc(NC(=O)c2ccco2)c(OC)c1)C(F)(F)F (stereo not drawn) | inactive | –
36 | CCOP(=O)(OCC)C(NC(=O)c1ccc(OC)cc1)C(Cl)(Cl)Cl (stereo not drawn) | inactive | –
37 | CC(=NCc1ccc2c(c1)OCO2)c1c(O)[nH]c(=O)[nH]c1=O | -21.4% [at 12.7 µM] (inactive) | –
38 | O=c1c2ccccc2nc(-c2ccc(Cl)cc2Cl)n1-c1ccncc1 | inactive | –
39 | CCNC[C@H](O)c1cccc(O)c1 | 5.63% [at 21.5 µM] (inactive) | –
40 | CC1=C(C(=O)Nc2ccccc2)S(=O)(=O)CCO1 | inactive | –
41 | CCN1CCN(Cc2cc(OC)c3c(c2)OCO3)CC1 | inactive | –
42 | CCN1C(=O)C(=Cc2c(C)n(CC(=O)NCC3CCCO3)c3ccccc23)C(=O)N(CC)C1=S (stereo not drawn) | – | 39.8 µM (active)
43 | CCc1ccc(OCC(=O)N2CCN(CC(=O)Nc3ccccc3Cl)CC2)cc1 | -1.72% [at 2.33 µM] (inactive) | –
44 | c1ccc(Cc2nn3c(Cn4cnc5ccccc54)nnc3s2)cc1 | – | 3.16 µM (active)
45 | CC(=NCC1CCCO1)c1c(O)n(-c2ccccc2)c(=O)[nH]c1=O (stereo not drawn) | inactive | –
46 | O=C(NC(=S)N1C[C@H]2C[C@H](C1)c1cccc(=O)n1C2)c1ccc(F)cc1 | – | 35.5 µM (active)
47 | CN1CCN(Cc2ccccc2C(F)(F)F)CC1 | inactive | –
48 | CC(C)(C)[C@]1(O)C[C@@H]2OC(=O)C[C@@]23C(=O)O[C@@H]2OC(=O)[C@H](O)[C@]213 | inactive | –

Row | Structure (SMILES) | activity, negative = inhibition | Potency
49 | CCCCCCCCCCCCCC(=O)O[C@@H]1[C@@H](C)[C@@]2(O)[C@@H](C=C(CO)C[C@]3(O)C(=O)C(C)=C[C@@H]23)[C@@H]2C(C)(C)[C@]12OC(C)=O | 8.77% [at 59 µM] (inactive) | –
50 | Cc1ccc(N(C)C(=O)Oc2cccc3ccc(C)nc23)cc1 | inactive | –
51 | COc1ccc(C2N3CC(C)(C)CN23)cc1 (stereo not drawn) | inactive | –
52 | CC(C(=O)Nc1ccc(Cl)cc1Cl)N1CC=C(c2ccccc2)CC1 (stereo not drawn) | inactive | –
53 | COC(=O)C1=C(c2ccc(F)cc2OCc2ccccc2)C[C@@H]2CC[C@H]1N2C(=O)NCc1ccc(C(C)(C)C)cc1 | 21.1% [at 2.33 µM] (inactive) | –
54 | OC(Cn1c2ccccc2c2ccccc21)C[n+]1ccccc1 (stereo not drawn) | inactive | –
55 | COC(=O)C1=C(c2ccc(-c3ccccc3)c(F)c2)C[C@@H]2CC[C@H]1N2C(=O)NCc1ccc(F)cc1 | 12.5% [at 0.501 µM] (inactive) | –
56 | COC(=O)CN1C(=O)C2(C(C(=O)OC)=C(N)Oc3ccccc32)C2=C1CC(C)(C)CC2=O (stereo not drawn) | 17.5% [at 59 µM] (inactive) | –
57 | COc1ccc(CN2CCN(c3ccccc3F)CC2)c(OC)c1 | – | 11.2 µM (active)
58 | Cc1ccccc1NC(=O)COC(=O)c1cc(C)n(C2CC2)c1C | inactive | –
59 | Cn1c(O)c(C=NCCN2CCNCC2)c(=O)n(C)c1=O | inactive | –
60 | CC(=O)c1c(O)c(C)c(O)c(Cc2c(O)c3c(c(C(=O)/C=C/c4ccccc4)c2O)OC(C)(C)C=C3)c1O | – | 14.1 µM (active) and 2.12 µM (active)
61 | OC1/C(=C/c2ccc(C(F)(F)F)cc2)N2CCC1CC2 (stereo not drawn) | inactive | –
62 | O=C1NC(=O)N(c2ccc(F)cc2)C(=O)/C1=C/c1ccc2c(c1)CCCN2Cc1ccccc1 | – | 12.6 µM (active)
63 | CCOP(=O)(OCC)C(NC(=O)NC)C(N)=O (stereo not drawn) | inactive | –
64 | CCCCC/C=C\C/C=C\C/C=C\C/C=C\CCCCCC(=O)NCCO | – | inactive and 12.6 µM (active)
65 | Cc1cccc(-n2c(O)c(/C=N/N3CCOCC3)c(=O)[nH]c2=S)c1 | – | 22.4 µM (active)
66 | CCCCC/C=C\C/C=C\C/C=C\C=C\[C@H](CCCC(=O)O)OO | inactive | –
67 | c1ccc2sc(SNC3CCCCC3)nc2c1 | – | 1.78 µM (active)
68 | O=c1c2ccccc2nc(/C=C/c2ccc(F)cc2)n1-c1ccccc1O | inactive | –
69 | Nc1ccc(C(=O)N/N=C2/CN3CCC2CC3)cc1 | inactive | –
70 | C[N+]12CN3CN(CN(C3)C1)C2 | – | 1.12 µM (active)
71 | O=C(CCNS(=O)(=O)c1ccccc1)Nc1ccc(Cl)cc1C(=O)c1ccccc1 | inactive | –
72 | CCOC(=O)c1ncn2c1[C@@H]1CCCN1C(=O)c1cc(OC)ccc1-2 | inactive | –

Row | Structure (SMILES) | activity, negative = inhibition | Potency
73 | CNC(=O)O/N=C(\N)Cc1csc2ccccc12 | inactive | –
74 | COC(=O)C1=C(c2ccc(F)cc2OCc2ccccc2)C[C@@H]2CC[C@H]1N2C(=O)NCc1ccc2[nH]ccc2c1 | 4.96% [at 0.501 µM] (inactive) | –
75 | Cn1c(O)c(C=NCCCC(=O)O)c(=O)n(C)c1=O | inactive | –
76 | CC[N+](CC)(CC)CCCCCCCCCC[N+](CC)(CC)CC | inactive | –
77 | COc1cc(-n2c(=S)[nH]c3ccc(C)cc3c2=O)c(Cl)cc1Cl | 20.4% [at 12.7 µM] (inactive) | –
78 | c1cc2c(cc1CCNC1CCCCCC1)OCO2 | – | 8.91 µM (active)
79 | CCOC(=O)c1c(-c2ccccc2)oc2ccc(OC(=O)N(C)C)cc12 | 6.28% [at 12.7 µM] (inactive) | –
80 | O=C(COC(=O)c1ccccc1)Nc1ccc(Cl)cc1C(=O)c1ccccc1 | inactive | –
81 | CNC(=O)Nc1ccc(C(O)(C(=O)OC)C(F)(F)F)cc1 (stereo not drawn) | inactive | –
82 | COC(=O)C1=C(c2ccc(F)cc2OCc2ccccc2)C[C@@H]2CC[C@H]1N2C(=O)NCc1ccc(OC)c(OC)c1 | -8.71% [at 0.501 µM] (inactive) | –
83 | CCCC(C)n1[nH]c(=O)c2c1NC(=O)CSC2c1ccc(OC)c(OC)c1 (stereo not drawn) | inactive | –
84 | c1ccc(CCCCN2CCC(c3ccccc3)CC2)cc1 | inactive | –
85 | O=C(O)C1CSC(c2cccnc2)N1 (stereo not drawn) | – | 3.55 µM (active)
86 | NC[C@H](O)c1ccc(O)cc1 | 24.2% [at 21.5 µM] (inactive) | –
87 | CC(C)N(CC#CCC1(O)c2ccccc2-c2ccccc21)C(C)C | inactive | –
88 | COc1ccc(-n2c(-c3ccccc3)nc3ccccc3c2=O)cc1 | inactive | –
89 | CCc1nc2ccccc2c(=O)n1-c1cccc(OC)c1 | -1.25% [at 59 µM] (inactive) | –
90 | NCC(O)c1ccc(O)cc1 (stereo not drawn) | -5.15% [at 2.33 µM] (inactive) and 25.4% [at 12.7 µM] (inactive) | –
91 | COCc1cc(OC(=O)N(C)C)nc(-c2ccc(C)c(Cl)c2)n1 | inactive | –
92 | O=C(c1ccccc1[N+](=O)[O-])N1CCC2(CC1)OCCO2 | inactive | –
93 | CCN1C[C@]2(C)CC[C@H](O)[C@@]34[C@@H]5CC6[C@@H](OC)C[C@@](O)([C@@H]5[C@@H]6O)[C@H](C[C@@H]23)[C@H]14 | 28.6% [at 21.5 µM] (inactive) | –
